Results: PMC4081100, “A DNA-binding-site landscape and regulatory network analysis for NAC transcription factors in Arabidopsis thaliana”

Molecular target: T1, GST-NAP(1-166) (Arabidopsis thaliana, UniProt O49255 1-166)
T1 sequence: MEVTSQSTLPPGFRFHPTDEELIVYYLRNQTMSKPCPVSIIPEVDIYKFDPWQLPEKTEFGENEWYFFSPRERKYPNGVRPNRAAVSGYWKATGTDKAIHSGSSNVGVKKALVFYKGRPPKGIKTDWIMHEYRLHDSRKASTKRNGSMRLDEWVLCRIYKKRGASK
Assay: universal protein binding microarray (PBM); transcription factors of Arabidopsis thaliana; high values mean tight binding
Conditions: protein: recombinant; tags: GST; chain copies: 2; dsDNA, one strand shown
How it was run: (§1)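 For zinc-finger proteins, zinc acetate was added while GST-tagged NAC-domain, full-length or DNA-binding-domain proteins were induced in cells. Purification used glutathione–Sepharose 4B, and quantification used A280 or anti-GST western blot. Custom all-10-mer Agilent 4 × 180K arrays, made double-stranded by primer extension, each received a protein at 200 to 500 nM final in duplicate. Scoring covered gapped and ungapped 8-mers, with binding given as the normalised enrichment score (E-score).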

Row | Sequence | binding signal
1 | ATTACGTA | 0.47 E-score
2 | ACACGCAA | 0.487 E-score
3 | CAAGGAAA | 0.0952 E-score
4 | TAACGTAA | 0.309 E-score
5 | ATTACGTG | 0.419 E-score
6 | ACGCAAAG | 0.295 E-score
7 | CTTACTTA | 0.111 E-score
8 | ATTTCCCC | 0.0823 E-score
9 | GTACGTCA | 0.363 E-score
10 | CGTCAAAC | 0.0647 E-score
11 | GTACGTAA | 0.419 E-score
12 | AAGTAAGT | 0.135 E-score
13 | AATGCGTG | 0.227 E-score
14 | ACGTAACG | 0.411 E-score
15 | ACGTCAAA | 0.194 E-score
16 | TGAAGAAA | 0.0893 E-score
17 | CTACGTTA | 0.135 E-score
18 | AACGTAGA | 0.0935 E-score
19 | ATGCGTAC | 0.237 E-score

Row | Sequence | binding signal
20 | AGACGTGA | 0.223 E-score
21 | AAATTGAC | 0.136 E-score
22 | GTAAGTCA | 0.0612 E-score
23 | ACTAAGTA | 0.125 E-score
24 | GATACGTA | 0.458 E-score
25 | ACGCAAGA | 0.285 E-score
26 | AGACGCAA | 0.433 E-score
27 | ACGTAAGT | 0.344 E-score
28 | TTACGTAA | 0.484 E-score
29 | AATTACGT | 0.454 E-score
30 | CACGCAAG | 0.348 E-score
31 | TTACGGAA | 0.413 E-score
32 | ACGTAAAA | 0.326 E-score
33 | ACGTAAAG | 0.255 E-score
34 | AACGTAAA | 0.24 E-score
35 | GACGTAAC | 0.409 E-score
36 | CTTACCCC | 0.096 E-score
37 | TCACGCAA | 0.433 E-score
38 | CACGAAAG | 0.17 E-score

Molecular target: T2, GST-NST2(1-184) (Arabidopsis thaliana, UniProt Q9M274 1-184)
T2 sequence: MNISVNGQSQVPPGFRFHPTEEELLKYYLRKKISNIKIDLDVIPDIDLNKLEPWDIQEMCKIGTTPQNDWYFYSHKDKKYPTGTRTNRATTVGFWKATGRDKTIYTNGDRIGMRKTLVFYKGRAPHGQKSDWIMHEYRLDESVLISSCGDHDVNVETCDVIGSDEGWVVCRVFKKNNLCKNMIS
Assay: as above
Conditions: protein: recombinant; tags: GST; chain copies: 2; dsDNA, one strand shown
How it was run: as §1

Row | Sequence | binding signal
39 | ATTACGTA | 0.331 E-score
40 | ACACGCAA | 0.47 E-score
41 | CAAGGAAA | 0.189 E-score
42 | TAACGTAA | 0.402 E-score
43 | ATTACGTG | 0.296 E-score
44 | ACGCAAAG | 0.331 E-score
45 | CTTACTTA | 0.221 E-score
46 | ATTTCCCC | 0.17 E-score
47 | GTACGTCA | 0.244 E-score
48 | CGTCAAAC | 0.159 E-score
49 | GTACGTAA | 0.276 E-score
50 | AAGTAAGT | 0.181 E-score
51 | AATGCGTG | 0.243 E-score
52 | ACGTAACG | 0.272 E-score
53 | ACGTCAAA | 0.261 E-score
54 | TGAAGAAA | 0.241 E-score
55 | CTACGTTA | 0.335 E-score
56 | AACGTAGA | 0.34 E-score
57 | ATGCGTAC | 0.192 E-score

Row | Sequence | binding signal
58 | AGACGTGA | 0.157 E-score
59 | AAATTGAC | 0.194 E-score
60 | GTAAGTCA | 0.21 E-score
61 | ACTAAGTA | 0.252 E-score
62 | GATACGTA | 0.253 E-score
63 | ACGCAAGA | 0.315 E-score
64 | AGACGCAA | 0.242 E-score
65 | ACGTAAGT | 0.233 E-score
66 | TTACGTAA | 0.433 E-score
67 | AATTACGT | 0.352 E-score
68 | CACGCAAG | 0.358 E-score
69 | TTACGGAA | 0.199 E-score
70 | ACGTAAAA | 0.312 E-score
71 | ACGTAAAG | 0.319 E-score
72 | AACGTAAA | 0.36 E-score
73 | GACGTAAC | 0.24 E-score
74 | CTTACCCC | 0.175 E-score
75 | TCACGCAA | 0.396 E-score
76 | CACGAAAG | 0.189 E-score

Molecular target: T3, GST-NTL8 NAC domain (Arabidopsis thaliana, UniProt Q9XIN7 14-156)
T3 sequence: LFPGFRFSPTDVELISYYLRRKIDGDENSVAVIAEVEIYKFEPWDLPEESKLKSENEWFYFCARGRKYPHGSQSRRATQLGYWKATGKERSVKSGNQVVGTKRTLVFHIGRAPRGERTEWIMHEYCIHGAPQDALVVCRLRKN
Assay: as above
Conditions: protein: recombinant; tags: GST; chain copies: 2; dsDNA, one strand shown
How it was run: as §1

Row | Sequence | binding signal
77 | ATTACGTA | 0.134 E-score
78 | ACACGCAA | 0.218 E-score
79 | CAAGGAAA | 0.46 E-score
80 | TAACGTAA | 0.174 E-score
81 | ATTACGTG | 0.146 E-score
82 | ACGCAAAG | 0.19 E-score
83 | CTTACTTA | 0.208 E-score
84 | ATTTCCCC | 0.428 E-score
85 | GTACGTCA | 0.149 E-score
86 | GTACGTAA | 0.167 E-score
87 | AAGTAAGT | 0.267 E-score
88 | ACGTAACG | 0.118 E-score
89 | TGAAGAAA | 0.45 E-score
90 | AGACGTGA | 0.116 E-score
